# Experimental data reported in PubChem BioAssay AID652017 (The Scripps Research Institute Molecular Screening Center, 2013).
# Hit rate of the full screen: of about 370,000 compounds, about 3,800 (1%) were called active. Cut-off read from the data, not from the text of the source: active = activation above about 7.8%; inactive = the rest. The sample as a whole holds a higher share of actives than the screen did.
# Experiment: SMARCA2 (BRM) function activators, primary screen, cell-based, luminescence, high throughput (AID 652017);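 note: 0% = vehicle wells and 100% = reference activator wells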
# Details: MG213 cells, MMTV-luciferase reporter, dexamethasone, overnight; at 9.1 µM; hits give high values
row,SMILES,activation
1,CCN1CCC(=NNC(=O)c2ccc(C)c([N+](=O)[O-])c2)CC1,-0.87% (inactive)
2,COc1cc(CNCc2ccc(OC)c3ccccc23)cc(OC)c1OC,-2.64% (inactive)
3,COc1ccc(N2CCN(CCNS(=O)(=O)c3ccc(Cl)s3)CC2)cc1,0.84% (inactive)
4,CCN(CC)CCNC(=O)c1ccc(NC(=O)c2cc(-c3ccncc3)nc3ccccc23)cc1,8.42% (active)
5,Cc1ccc(-n2c(COc3ccccc3)nnc2SCC(=O)Nc2ccc3c(c2)OCCO3)cc1,-5.34% (inactive)
6,Cc1noc(C)c1S(=O)(=O)N(C)C[C@H]1Oc2c(NC(=O)Nc3ccc4c(c3)OCO4)cccc2C(=O)N([C@H](C)CO)C[C@@H]1C,8.33% (active)
7,O=C(O)Cn1c(Cc2ccccc2)nc2ccccc21,-0.68% (inactive)
8,COc1ccc2nc(/N=C(\N)NC(=O)Nc3ccccc3)nc(C)c2c1,28.8% (active)
9,CC(C)Cc1nnc(NC(=O)CCNC(=O)c2ccccc2Cl)s1,9.18% (active)
10,Nc1ccc(N=Nc2ccccc2Cl)c(N)n1,7.92% (active)
11,O=C(Cn1ncc2c3ccccc3n(Cc3ccccc3)c2c1=O)NCc1ccccn1,-0.48% (inactive)
12,CCCCC(CC)CNC(=O)CCCCn1c(=O)[nH]c2ccsc2c1=O (centres undefined),-1.68% (inactive)
13,CC(C)(C)N1CC(c2nc3ccccc3n2Cc2ccc(F)cc2)CC1=O (centres undefined),4.59% (inactive)
14,CN(C)S(=O)(=O)c1ccc2oc(SCC(=O)Nc3ccccc3F)nc2c1,12% (active)
15,CCC(=O)c1c[nH]c(C(=O)NCC2CCCO2)c1 (centres undefined),1.33% (inactive)
16,CC(=O)Nc1cc(-c2cccc(CO)c2)cn2c(-c3cccc(C(F)(F)F)c3)cnc12,-2.27% (inactive)
17,COC(=O)c1ccccc1-n1cc(COC(=O)NCCc2ccccc2)nn1,-2.76% (inactive)
18,COc1ccccc1OCC(=O)O/N=C(\N)c1ccccn1,8.43% (active)
19,Cc1cc(C)nc(Nc2n[nH]c(-c3ccccc3N)n2)n1,8.89% (active)
20,O=C(c1c[nH]c2ccccc12)N1CCC(Oc2cccnc2)CC1,3.83% (inactive)
21,COC(=O)C1=C(C)N(Cc2ccc(F)cc2)C(=S)NC1c1cccc(Cl)c1 (centres undefined),-3.14% (inactive)

row,SMILES,activation
1,Cc1ccccc1NC(=O)c1cc(S(=O)(=O)N2CCOCC2)cs1,-0.28% (inactive)
2,COc1ccc2c(c1)CN1CN(CCc3ccccc3)S(=O)(=O)CC21 (centres undefined),5.9% (inactive)
3,COC(=O)CCC(=O)N1CCCC(CO)(Cc2ccccc2)C1 (centres undefined),3.15% (inactive)
4,COc1cccc(-c2cnc(OC(C)(C)C)nc2OC(C)(C)C)c1,-2.58% (inactive)
5,Cc1cc(C)cc(NC(=O)N2CCC(N(C)CCC(C)C)CC2)c1,-3.63% (inactive)
6,O=C(Nc1ccc(NC(=O)c2cccs2)cn1)c1ccco1,9.66% (active)
7,O=C(OCC(=O)c1cccs1)C1=COCCO1,8.48% (active)
8,CCC(=O)OCCCN1C(=O)CCC12CCC(c1ccccc1)CC2 (centres undefined),-3.5% (inactive)
9,O=C(CSc1nnc(-c2cccc(Cl)c2)n1Cc1ccco1)Nc1ccc(OCc2ccccc2)cc1,-5.35% (inactive)
10,COC(=O)C1=CN(Cc2ccc(OC)c(OC)c2)C=C(C(=O)OC)C1c1cccs1,-1.26% (inactive)
11,COc1ccc(OCC(=O)NCCc2ccc(S(N)(=O)=O)cc2)cc1,2.09% (inactive)
12,CCCCCCCCN1C(=O)[C@@H](CC(=O)NCc2ccc(C)o2)C[C@@]2(C(=O)OC)C1=C[C@H](C(C)(C)C)O[C@@H]2C,-5.88% (inactive)
13,Cc1ccc(C(=O)Nc2nc(N)n(-c3ccccc3)n2)cc1,-1.21% (inactive)
14,Cc1c(C=O)n(C)n(-c2ccccc2)c1=O,1.03% (inactive)
15,COc1ccc(Cn2cc(COC(=O)N(C)Cc3ccccc3)nn2)cc1,0.64% (inactive)
16,COC(=O)C(C)n1cnc2c(nnn2-c2ccc(F)cc2)c1=O (centres undefined),2.24% (inactive)
17,CCn1c2ccc(F)cc2c2nnc(SCCN3CCOCC3)nc21,0.99% (inactive)
18,CCOc1ccc(OCc2cccc(C(=O)N(CC)CC)c2)cc1,6.12% (inactive)
19,COCC(C)n1c(SCc2ccc(C(=O)OC)o2)nc2ccccc2c1=O (centres undefined),9.35% (active)
20,Cc1cc(C)c2nc(N3CCC(C(=O)NCCN4CCOCC4)CC3)sc2c1,-1.84% (inactive)
21,O=C(C[C@H]1CC[C@@H](NC(=O)c2ccncc2)[C@@H](CO)O1)NCC1CC1,-1.73% (inactive)

row,SMILES,activation
1,COc1ccc(-c2cc(-c3nnc(SCc4ccc([N+](=O)[O-])cc4)n3N)[nH]n2)cc1,-5.07% (inactive)
2,COP(=O)(O)CNC(=O)OCc1ccccc1,-0.59% (inactive)
3,O=C(COC(=O)C1CC2C=CC1C2)Nc1ccccc1 (centres undefined),-3.49% (inactive)
4,Cc1ccccc1C(=O)O,-3.71% (inactive)
5,COc1ccccc1C1=CC(=O)CCC1,1.01% (inactive)
6,CCCn1nc(C(=O)NNC(=O)CSCC(=O)Nc2cc(C)on2)c2ccccc2c1=O,-2.41% (inactive)
7,CNC(=O)CN1C(=O)NC(c2ccccc2)(c2ccccc2)C1=O,-2.01% (inactive)
8,Cc1ccccc1OCCOc1ccc([N+](=O)[O-])cc1/C=N/n1cnnc1,-1.85% (inactive)
9,CCC(CO)Nc1cccc2c1S(=O)(=O)N(Cc1cn(Cc3ccccc3C(F)(F)F)nn1)Cc1ccccc1O2 (centres undefined),-1.93% (inactive)
10,C=CCN(C(=O)[C@@H](CCCC)[C@@H](O)c1ccc(Cl)cc1)c1ccccc1,-3.35% (inactive)
11,Cc1cc2oc3ccc(NCCC4CCCN4C)cc3c(=O)c2cc1C (centres undefined),8.67% (active)
12,CC(=O)c1sc(N/N=C\c2ccc(C)cc2)nc1C,13.4% (active)
13,C[C@@H]1COc2cccc(N3CCCC3)c2S(=O)(=O)N1C,-1.71% (inactive)
14,Cc1cc(OC(=O)c2ccccc2)c([N+](=O)[O-])c(=O)[nH]1,7.86% (active)
15,O=C(N1CCOCC1)N1CC[C@H]2[C@H](CCCN2Cc2ccc(F)cc2)C1,-1.37% (inactive)
16,Cc1cccc(NC(=S)N2CCC(c3nc4ccccc4s3)CC2)c1,-2.82% (inactive)
17,COC(=O)[C@]12C[C@H](CC(=O)NCc3cccc4ccccc34)C(=O)N(CCc3ccc(OC)c(OC)c3)C1=C[C@H](C1CCCC1)O[C@@H]2C,-1.03% (inactive)
18,Cc1ccc(C)c(C(C)NC(=O)C2CCCO2)c1 (centres undefined),-1.74% (inactive)
19,Cc1ccc(F)c(NC(=O)CCOc2ccccc2C)c1,-0.21% (inactive)
20,O=C(NC1CCC1)c1ccc(C#Cc2cccc(F)c2)c[n+]1[O-],-2.93% (inactive)
21,Cc1ccc(C(=O)C2CCN(CC(=O)NCCC(C)C)CC2)cc1,-3.11% (inactive)

row,SMILES,activation
1,O=C(Nc1cccc([N+](=O)[O-])c1)c1ccc2c(c1)OCO2,8.1% (active)
2,CCCCOCCCNC(=O)C[C@H]1C[C@@]2(C(=O)OC)C(=C[C@H](C(C)(C)C)O[C@@H]2C)N(CCc2ccc(OC)c(OC)c2)C1=O,-1.39% (inactive)
3,CCc1ccccc1NC(=O)CSc1nnc(-c2cccs2)o1,5.4% (inactive)
4,Cc1ccc(S(=O)(=O)CC(=O)Nc2c(C)n(C)n(-c3ccccc3)c2=O)cc1,-1.75% (inactive)
5,CCN(CC)CCNC(=O)Cn1cnc2sc(C)c(S(=O)(=O)N3CCOCC3)c2c1=O,-6.85% (inactive)
6,CN(C)Cc1cn(-c2ccc(-c3noc4c3C(=O)N(CC(=O)N3CCOCC3)CC4)cc2)nn1,-2.05% (inactive)
7,CC(C)(C)OC(=O)NCCc1ccccc1/C=C/S(=O)(=O)NCc1ccc(F)cc1,-3.29% (inactive)
8,COC(=O)Cc1ccc(OC(=O)C2CCN(S(=O)(=O)c3ccc(OC)c(OC)c3)CC2)cc1,-1.69% (inactive)
9,Cc1ccc(CN(N=Nc2nonc2N)c2nonc2N)c(C)c1,-3.9% (inactive)
10,COc1ccc(C(=O)Nc2ccc3c(c2)OCO3)cc1OC,16.7% (active)
11,COc1ccccc1OCC(=O)OCc1cc(-c2ccco2)on1,1.73% (inactive)
12,Clc1ccc(Nc2ccc3ccccc3n2)cc1,5.05% (inactive)
13,COc1cc(NC(=S)N2CCCC(C)C2)cc(OC)c1OC (centres undefined),3.14% (inactive)
14,C=CCn1c(=O)c2ccccc2n2c(SCC(=O)N3CCCc4ccccc43)nnc12,1.43% (inactive)
15,O=C(OC12CCCN(C1)/C(=C/c1cccnc1)C2)C1CCCC1 (centres undefined),-1.64% (inactive)
16,CN(CCO)c1cccc2c1S(=O)(=O)N(Cc1cn(Cc3ccc(C(F)(F)F)cc3)nn1)Cc1ccccc1O2,3.38% (inactive)
17,Cc1c(N=Nc2ccc(N(C)C)cc2)c(=O)n(-c2ccccc2)n1C,7.84% (active)
18,Cc1ccn(CCC(=O)N2c3ccccc3CC2C)n1 (centres undefined),-2.39% (inactive)
19,O=C(COC(=O)CNC(=O)c1ccco1)Nc1ccc(F)cc1,-3.14% (inactive)
20,Cc1c(NC(=O)CSc2cccc3cccnc23)c(=O)n(-c2ccccc2)n1C,8.2% (active)
21,CCOc1cc(NC(=S)NCCCN(C)C)c(OCC)cc1NC(=O)C1CC1,1.16% (inactive)
